Measured values as given in PubChem BioAssay.
Active and inactive are the calls of the source. No rule for the calls is given here.

Experiment: inhibition of Brca1/Bard1 split-luciferase complementation, confirmation, counter-screen for Mdm2/MdmX interaction inhibitor project, luminescence, single concentration (AID 504668)
Settings: Brca1/Bard1 bimolecular luciferase complementation counterscreen, at 8 µM, active compounds read high
With `CCc1ccc2c(c1)C1(NN=C(c3cccc4ccccc34)S1)C(=O)N2` (stereo not given) the inhibition was 30% (active).
In the case of `COc1cc2c(O)c3c(c(-c4ccc5c(c4)OCO5)c2cc1OC)C(=O)OC3`, the inhibition is reported as 26.1% (active).
For `COc1cc(C(=O)N/N=C(\Cc2ncc[nH]2)c2ccccc2)cc(OC)c1OC`, the inhibition was 23.7% (active).
For `CC(NC(=O)CN(c1cccc(C(F)(F)F)c1)S(=O)(=O)c1ccc(Cl)c([N+](=O)[O-])c1)c1ccccc1` (stereo not given), the inhibition was 35.1% (active).
With `O=C(CNc1ccc(F)cc1)N/N=C/c1c(O)ccc2ccccc12` the inhibition was 27.9% (active).
With `CC(=O)/C(C#N)=C1\NC(=O)C(Cc2ccc(C)c(C)c2)S1` (stereo not given) the inhibition was 32.1% (active).
For `N#Cc1ccc(NC(=O)Nc2ccc(Oc3ccc(NC(=O)Nc4ccc(C#N)cc4)cc3)cc2)cc1`, the inhibition was 35.1% (active).
In the case of `Cc1nc(NC(=O)/C=C/c2ccccc2)n[nH]1`, the inhibition is reported as 32.9% (active).
In the case of `CCN1/C(=C/c2ccc3cccc(C)c3[n+]2CC)Sc2ccccc21`, the inhibition is reported as 26.4% (active).
With `O=c1cc(CSc2ccc(Cl)cc2)nc(-c2ccccn2)[nH]1` the inhibition was 30.5% (active).
With `CCOc1ccc(N(C(=O)/C=C/C(=O)Nc2cc(C)on2)C(C(=O)NC2CCCC2)c2ccccc2C)cc1` (stereo not given) the inhibition was 27.4% (active).
In the case of `COc1cc(OC)cc(C(=O)Oc2c(CN3CCOCC3)cc(Cl)c3cccnc23)c1`, the inhibition is reported as 33.8% (active).
For `Cc1ccc(-c2csc(NC3OC(=O)c4ccccc43)n2)cc1` (stereo not given), the inhibition was 23.7% (active).
For `COc1ccc(N2C(=O)N3[C@H](c4cccc(C)c4)[C@@H]4C(=O)N(Cc5ccccc5)C(=O)[C@@H]4[C@]3(Cc3ccccc3)C2=O)cc1`, the inhibition was 35.6% (active).
In the case of `CC(C)C(=O)NC(c1ccco1)c1ccc2cccnc2c1O` (stereo not given), the inhibition is reported as 24% (active).
For `O=C(N/N=C/c1cc(Br)ccc1O)c1ccccc1Cl`, the inhibition was 35.3% (active).
In the case of `C=CCn1c(CNc2ccc(C)cc2)nnc1SCC(=O)N/N=C/c1ccc(O)cc1O`, the inhibition is reported as 35.6% (active).
In the case of `Cc1ccc2[nH]c(C(=O)N/N=C/c3ccccc3O)c(C)c2c1`, the inhibition is reported as 25.3% (active).
For `COc1ccc(Cc2nnc(N/N=C/c3ccc(O)cc3)[nH]c2=O)cc1OC`, the inhibition was 24.8% (active).
For `O=C(Nc1nc(-c2ccccn2)cs1)c1cc(Cl)ccc1[N+](=O)[O-]`, the inhibition was 32.3% (active).
For `Cc1ccc(CNC(=O)c2ccc3c(=O)c(O)c(-c4ccc(C)cc4)[nH]c3c2)cc1`, the inhibition was 29% (active).
For `Cc1ccc(NC(=O)c2ccccc2NS(=O)(=O)c2ccc(Cl)s2)cc1`, the inhibition was 28.9% (active).
In the case of `C/C(N=Nc1nc2ccccc2s1)=N\Nc1ccccc1O`, the inhibition is reported as 26.2% (active).
With `CN(C)CCCNC(=O)/C(=C\c1ccc(-c2ccc(Br)cc2)o1)NC(=O)c1ccccc1` the inhibition was 29.2% (active).
In the case of `COc1ccc(OC)c2sc(NC(=O)CCS(=O)(=O)c3ccccc3)nc12`, the inhibition is reported as 23.8% (active).
In the case of `COc1ccc(NC(=O)c2cc3c(CO)cnc(C)c3oc2=Nc2cccc(F)c2)c(OC)c1`, the inhibition is reported as 27.9% (active).
With `CN(C)C1CCN(Cc2cc(COCc3ccccc3)c3cccnc3c2O)C1` (stereo not given) the inhibition was 32.8% (active).
In the case of `C=CCn1c(SCC(=O)Nc2ccc(F)cc2F)nc2c([nH]c3ccccc32)c1=O`, the inhibition is reported as 26.8% (active).
In the case of `COc1ccc(NC(=O)CSc2nc3c(sc4ccccc43)c(=O)n2CCCN2CCCC2)cc1`, the inhibition is reported as 23.1% (active).
In the case of `Cc1cccc(NC(=O)[C@H](Cc2c[nH]c3ccccc23)NC(=O)[C@@H]2Cc3ccccc3CN2)c1`, the inhibition is reported as 26.6% (active).
With `Cc1nc2ccccn2c1C(=O)/C=C/c1cccc([N+](=O)[O-])c1` the inhibition was 27.6% (active).
With `N#Cc1c(-c2ccccc2)c(-c2ccccc2)nn(CC(=O)NNC(=O)Nc2ccc(Cl)c(Cl)c2)c1=O` the inhibition was 35.9% (active).
In the case of `COc1ccc(N/N=C(/N=Nc2nc(C)cc(=O)[nH]2)c2ccccc2)cc1`, the inhibition is reported as 30.7% (active).
In the case of `Cc1sc2ncn(CC(=O)NCCCC(=O)Nc3ccc(C(C)C)cc3)c(=O)c2c1C`, the inhibition is reported as 29.2% (active).
With `Cc1nnc(-c2ccccc2)c(=O)n1/N=C/c1c(O)ccc2ccccc12` the inhibition was 30.7% (active).
For `CN(C)C=Nc1ncc2c([nH]c3ccccc32)c1C#N`, the inhibition was 23% (active).
With `COC(=O)c1ccc(Sc2nnnn2-c2ccccc2)c([N+](=O)[O-])c1` the inhibition was 23% (active).
For `COc1ccc(C(C)=O)cc1CSc1nnc(-c2ccc(Cl)cc2)n1-c1ccccc1`, the inhibition was 25.6% (active).
With `Oc1ccccc1/C=N/Nc1nccnc1Cl` the inhibition was 30.8% (active).
For `OC(CNCc1ccc(-c2ccccc2)cc1)c1ccccc1` (stereo not given), the inhibition was 26.9% (active).
